Compound activity (PubChem)
Cardio protect: cardioprotection against H2O2-induced cell death, primary screen, uHTS, H9c2 cells, ATPLite luminescence | H9c2 cardiomyocytes, H2O2 injury protection, 2 h | 360,000 tested, 0.63% active | protection from H2O2 cell death, % at 20 µM | AID 588492, 2011;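 active means compounds giving at least 50% protection of heart cells from peroxide-induced death in the single-dose screen, raw or plate-pattern-corrected value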
PP1 counter: PP1-alpha phosphatase inhibitors, primary screen, counter-screen for PP5 inhibitor project, biochemical, fluorescence, OMFP substrate, single point. purified PP1alpha. inhibition, % at 6.7 µM. 320,000 tested, 0.9% active;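 active means inhibition above the mean inhibition of all tested compounds plus 3 SD, computed separately for each screening campaign, cut at about 15% in these data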
PP5 inh: PP5 phosphatase inhibitors, primary screen, biochemical, fluorescence; purified PP5c, OMFP substrate fluorescence; inhibition, % at 6.7 µM; AID 1987, 2009; 320,000 tested, 0.18% active; Serine/threonine-protein phosphatase 5 (Homo sapiens), P53041;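 active means inhibition above the campaign's mean inhibition across all tested compounds plus 3 SD, cut at about 9.5% in these data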
ATG4B inhibitor: ATG4B protease inhibitors, primary screen, biochemical, fluorescence, uHTS. 340,000 tested, 0.51% active. ATG4B cleavage of LC3-PLA2, NBD-HPC fluorescence, 1 h. Cysteine protease ATG4B (Homo sapiens), Q9Y4P1. inhibition, % at 8.33 µM; in the data active means inhibition above about 40%
Target sequence (Q9Y4P1 whole entry, looked up): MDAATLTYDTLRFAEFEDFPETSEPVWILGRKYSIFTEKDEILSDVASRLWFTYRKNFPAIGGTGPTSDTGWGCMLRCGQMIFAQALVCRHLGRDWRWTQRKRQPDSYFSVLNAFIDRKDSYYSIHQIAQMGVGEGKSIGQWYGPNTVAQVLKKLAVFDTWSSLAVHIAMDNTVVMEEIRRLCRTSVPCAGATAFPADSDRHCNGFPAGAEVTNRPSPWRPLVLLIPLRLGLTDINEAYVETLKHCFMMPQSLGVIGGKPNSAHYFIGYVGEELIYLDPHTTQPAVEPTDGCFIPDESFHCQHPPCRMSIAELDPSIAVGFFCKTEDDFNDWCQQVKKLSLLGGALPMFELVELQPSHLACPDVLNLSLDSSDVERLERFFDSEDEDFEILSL
PP1 confirm: PP1 phosphatase inhibitors, confirmation, biochemical, fluorescence, OMFP substrate, triplicate. shares compounds with PP1 counter. purified PP1alpha. inhibition, % at 6.7 µM. 1,900 tested, 52% active. AID 2358, 2010;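 active means mean PP1 inhibition above a set limit taken from the earlier primary screen, cut at about 15% in these data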
PP5 inh counter: PP5 phosphatase inhibition by PP1 hits, confirmation, counter-screen for PP1 inhibitor project, biochemical, fluorescence, triplicate; AID 2360, 2010; shares compounds with PP1 counter; 1,900 tested, 4% active; inhibition, % at 6.7 µM; purified PP5c, OMFP fluorescence;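 active means mean PP5 inhibition over triplicate wells above about 9.5% taken from the earlier PP1 screen, limit read from the data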
Numbers stand for hits; i = inactive; nt = no result given. Sampled rows, rich in hits. Any-hit rate of the full collection: about 1.9%.

SMILES	Cardio protect	PP1 counter	PP5 inh	ATG4B inhibitor	PP1 confirm	PP5 inh counter
O=C(COc1ccccc1)N1CCN(S(=O)(=O)c2ccc(Br)cc2)CC1	i	22	i	i	i	i
Cc1ccc(C)c(N2CCN(C(=O)c3ccc(Cn4c(=S)[nH]c5ccc(N6CCOCC6)cc5c4=O)cc3)CC2)c1	i	30.4	i	i	i	i
Cc1ccsc1/C=N/N1CCN(Cc2ccccc2)CC1	i	i	i	i	nt	nt
Cc1ccc(NC(=S)NC(=O)C2CCCCC2)c(Br)c1	i	nt	nt	i	nt	nt
C#CCOCCOCCOCCNc1nc(N2CCOCC2)nc(N2CCN(C(=O)CCCCCCCCCCNC(=O)[C@H](CO)n3cc(CCCSC)nn3)CC2)n1	i	i	i	i	nt	nt
O=C(C1CCC(=O)N(C2CCCC2)C1)N1CCN(Cc2cccc(F)c2)CC1 (centres undefined)	i	i	i	i	nt	nt
CCOC(=O)c1c(NC(=O)C2C3CCC(O3)C2C(=O)O)sc(C)c1-c1ccc(C)cc1 (centres undefined)	i	19.9	32.7	i	i	13.3
NC(=O)CC(NC(=O)c1ccc(Br)cc1)c1ccc(N2CCN(c3ccc(F)cc3)CC2)c([N+](=O)[O-])c1 (centres undefined)	i	21.2	i	i	i	i
Cc1ccc2nc(NNC(=O)c3ccc4c(c3)OCCO4)sc2c1	i	i	i	i	nt	nt
C=C(C)C(=O)Nc1cccc(C2=NOC3(C2)C[C@@H](C(N)=O)N(C(=O)c2ccc(OC)cc2)C3)c1 (some centres undefined)	i	18.2	i	i	i	i
Cc1ccc(OCc2cc(C(=O)N3CCCCCCC3)no2)cc1C	i	i	i	i	nt	nt
N#Cc1cccc(NC(=O)CNc2cccc(S(=O)(=O)N3CCCC3)c2)c1	i	21.0	i	i	i	i
CCOC(=O)c1c(NC(=O)/C=C/C(=O)O)sc(C)c1-c1ccc(C(C)(C)C)cc1	i	18.2	i	i	18.0	i
C/C=C\C=C/C(=O)Nc1cccc(C2=NOC3(C2)C[C@@H](C(N)=O)N(C(=O)COc2ccc(Cl)cc2)C3)c1 (some centres undefined)	i	19.1	i	i	i	i
O=C(NC1CCCc2ccccc21)C1CCN(S(=O)(=O)c2ccccc2)CC1 (centres undefined)	i	i	i	i	nt	nt
CN1CCN(c2nc(-c3cccnc3)nc3ccccc23)CC1	i	i	i	i	nt	nt
CCCOc1ccc(/C=C2\SC(N)=NC2=O)cc1OC	i	i	i	i	nt	nt
CCCCS(=O)(=O)N1CCCC(C(=O)NCC2CCCO2)C1 (centres undefined)	i	i	i	i	nt	nt
Cc1onc(-c2ccccc2)c1C(=O)NNC(=S)NC(=O)/C=C/c1cccs1	i	18.7	i	i	i	i
CCOC(=O)CSc1nc(-c2ccccn2)ncc1OC	i	i	i	i	nt	nt
Cc1cc(C)c2nc(NNC(=O)c3ccc(S(=O)(=O)N4CCCC(C)C4)cc3)sc2c1 (centres undefined)	i	21.1	i	i	24.4	i
CCCCCCCCC[n+]1cccc2c3ccccc3ccc21	i	19.2	i	i	i	i
NC1=NC[C@H](CC2CCCCC2)N1CCc1cc(C(F)(F)F)cc(C(F)(F)F)c1	i	17.7	i	i	i	i
CCOc1ccc(/C=N/Nc2cc(C)nc(N3CCOCC3)n2)cc1	i	i	i	i	nt	nt
O=C(O)c1nn(CC(=O)N2CCCCCC2)c(=O)c2ccccc12	i	i	i	i	nt	nt
SMILES	Cardio protect	PP1 counter	PP5 inh	ATG4B inhibitor	PP1 confirm	PP5 inh counter
O=c1cc(-c2ccccc2F)nc(-c2ccccc2F)o1	i	i	i	i	nt	nt
O=C(O)c1ccccc1-c1nc2cc(Cl)ccc2c(=O)n1O	i	22	i	i	24	i
COc1ccc(OC)c2sc(N(CCCN(C)C)C(=O)c3ccc(S(=O)(=O)N4CCc5ccccc5C4)cc3)nc12	nt	20.2	i	nt	22.5	i
O=C(NS(=O)(=O)NC1CCCCC1)C1=C(N2CCCC2)COC1=O	i	nt	nt	i	nt	nt
Cc1cc(C(=O)N2CCN(c3ccccc3)CC2)no1	i	26.6	i	i	i	i
Cc1ccc(CN2C(=O)C3CCCN3c3ccc(C#N)cc32)cc1 (centres undefined)	nt	18	i	nt	i	i
CCN1CCN(Cc2ccc(NC(=O)c3cc(NC(=O)c4cncc(-c5ccc(C#N)cc5)c4)cc(OC)c3)cc2C(F)(F)F)CC1	i	51	i	i	i	i
Cc1ccccc1CS(=O)(=O)CCC(=O)NCc1ccc(F)cc1Cl	i	i	i	i	nt	nt
COC(=O)c1cc2n3ccccc3c(C)c(-c3ccccc3)c-2c1C(=O)OC	i	i	i	i	nt	nt
Cc1oc2c(c1C(=O)c1ccccc1)C(=O)C(=O)c1ccccc1-2	i	i	i	i	nt	nt
COc1cc(NC(=O)c2ccnc(N)c2)cc(C(=O)Nc2cccc(C(F)(F)F)c2)c1	i	i	i	i	nt	nt
Nc1c(C(=O)Nc2ccc3c(c2)OCCO3)nnn1Cc1ccc(Br)cc1	i	i	i	i	nt	nt
CCCCN(C)C(=O)c1nc2ccccn2c1CN1CCN(c2cnccn2)CC1	i	19.2	i	i	i	i
COc1ccc(-c2nnc(NC(=O)c3ccc4c(c3)OCCO4)o2)cc1	i	i	i	i	nt	nt
CN(C)CCN(C(=O)C1CCN(S(=O)(=O)c2cccs2)CC1)c1nc2ccccc2s1	i	i	i	i	nt	nt
COc1ccc(OCC(=O)N2c3ccccc3CC2C)c([N+](=O)[O-])c1 (centres undefined)	i	nt	nt	i	nt	nt
c1ccc(-c2nc(NCc3ccco3)c3ccccc3n2)nc1	i	25.6	i	i	23.5	i
CCOc1ccc(OCC)c(NC(=O)C2C3C=CC(O3)C2C(=O)O)c1 (centres undefined)	i	nt	nt	nt	nt	nt
CC(Oc1ccccc1)C(=O)NNC(=O)c1ccccn1 (centres undefined)	i	i	i	i	nt	nt
COc1cccc(-c2cc(NC=O)c3ncc(-c4cccc(C(=O)N(C)C)c4)n3c2)c1	i	nt	nt	nt	nt	nt
Cc1cc(N2C(=O)C(O)=C(C(=O)c3ccco3)C2c2ccc(Cl)cc2)no1 (centres undefined)	i	20	i	i	17	i
NC(=O)CC(NC(=O)Cc1ccc(Br)cc1)c1ccc(NCCOc2ccccc2)c([N+](=O)[O-])c1 (centres undefined)	i	20	i	i	26	i
Cc1ccc(C)c(CSc2ccc3nnc(-c4ccccn4)n3n2)c1	i	22.2	i	i	i	i
CC(Oc1ccccc1)C(=O)N=Nc1c(O)[nH]c2ccc(Br)cc12 (centres undefined)	i	18	i	i	i	i
